Measured values reported in ChEMBL document CHEMBL4513216, “Probing the Open Global Health Chemical Diversity Library for Multistage-Active Starting Points for Next-Generation Antimalarials” (ACS Infect Dis, 2020).
The campaign covered roughly 68,000 compounds. About 2,700 (4%) showed an effect of 50% or more. Shown is part of a subset that was picked to be rich in strong results.

The compounds below were run on Plasmodium berghei (assay: Screen against P. berghei liver stage (PbLuc), transformed with Luciferase, at 2uM). Conditions: tested at 2 uM.
Type: functional, HepG2
`O=C(CC1CCCCC1)N1CCOCC1CO` (stereo unspecified) showed an INHIBITION of 18.81%. Work on `C[C@@H]1CN(C(=O)CCc2nncn2C)C[C@@]1(O)C1CCC1` yielded an INHIBITION of 52.08%. Work on `c1cn(-c2ccc(CN3CCOC(Cn4cncn4)C3)cc2)cn1` (stereo unspecified) yielded an INHIBITION of 40.88%. Work on `Cn1cccc1C(=O)OCCNC(=O)c1ccccc1` yielded an INHIBITION of -9.17%. `Cc1cccc2c1ccn2CCC(=O)O` gave an INHIBITION of 4.39%. With `CN1CCOC(CNCC(=O)NCCc2ccc(F)cc2)C1` (stereo unspecified) the INHIBITION was -8.14%. `CNC(=O)C1=NOC2(CCN(Cc3nccs3)C2)C1` (stereo unspecified) was tested, and the INHIBITION was 5.9%. For `CC(C)Cc1cc(NC(=O)c2ccc3[nH]nnc3c2)n(C)n1`, the INHIBITION was 50.61%. `Cc1ccc(S(=O)(=O)NCCOc2ccc3nnc(C)n3n2)s1` gave an INHIBITION of 17.47%. Work on `CCn1cc(C(=O)N2CCCC(c3nccs3)C2)cn1` (stereo unspecified) yielded an INHIBITION of 2.6%. `CC1(NC(=O)CC2CCc3ccccc32)CCOCC1` (stereo unspecified) was tested, and the INHIBITION was 60.15%. For `c1cnn(CC2CN(Cc3nc(C4CC4)no3)CCO2)c1` (stereo unspecified), the INHIBITION was 9.41%. Compound `NCc1cnc(Nc2ccccc2)nc1` has an INHIBITION of 16.87%. For `CCn1cc(NC(=O)C(C)n2ncc(Cl)c2C)c(C(=O)NC)n1` (stereo unspecified), the INHIBITION was -28.77%. `CN(C)c1cc(CNCc2cccc3c2OCCO3)ccn1` was tested, and the INHIBITION was -15.64%. `CC1=C(C#N)C(=O)N(C)C(=O)/C1=C\C1=Cc2ccccc2OC1` gave an INHIBITION of 53.81%. Work on `CCOC(=O)CNC(=O)N1CCOC(Cc2ccc(OC)cc2)C1` (stereo unspecified) yielded an INHIBITION of 55.66%. Work on `Cc1ccccc1CN1CCC(CNc2ncnc3c2CCNCC3)C1` (stereo unspecified) yielded an INHIBITION of 32.26%. For `Cc1cnc2n(c1=O)CC(C(=O)Nc1ccccc1Cl)CS2` (stereo unspecified), the INHIBITION was -51.94%. For `CCS(=O)(=O)c1ccc2oc([C@H]3CCN(Cc4ccccn4)C3)nc2c1`, the INHIBITION was 30.4%. Work on `COCCCN1CCN(C(=O)C(c2cccc(F)c2)N(C)C)CC1` (stereo unspecified) yielded an INHIBITION of 60.13%. `NC(=O)CCSc1ccccc1NCc1ccc(Cl)s1` gave an INHIBITION of 22.75%. `Cc1ccsc1CN1CCC(n2cc(C(O)c3ccccc3)nn2)CC1` (stereo unspecified) showed an INHIBITION of -6.04%. `CC(C)(O)CCc1ccc(C(=O)NCC2CCCOC2)cc1` (stereo unspecified) showed an INHIBITION of 42.27%. In the case of `Cc1noc(-c2ccc(N3CCCC(C(=O)O)C3)nc2)n1` (stereo unspecified), the INHIBITION is reported as 25.69%. `CCOCC1CN(c2ccc(C)nn2)Cc2cnn(CC)c21` (stereo unspecified) showed an INHIBITION of -3.65%. Compound `Cn1cc(C2COC3(CCN(C(=O)c4ccsc4)CC3)C2)cn1` (stereo unspecified) has an INHIBITION of -0.38%. Compound `Cc1nc(C)n(CC2CN(CCc3ccccc3Cl)CCO2)n1` (stereo unspecified) has an INHIBITION of -7.08%. `COc1cc(C2c3c(n[nH]c3C)N=C3COC(=O)C32)cc2c1OCO2` (stereo unspecified) gave an INHIBITION of -41.64%. `CC(C)c1cc(N[C@H](C(N)=O)C(C)C)n2nccc2n1` was tested, and the INHIBITION was -48.3%. In the case of `CCC(NCc1ccccc1)c1ccccc1OCC(=O)NC` (stereo unspecified), the INHIBITION is reported as -3.09%.
